Rows were chosen to be rich in hits. Some 2.4% of all compounds tested hit in one or more screens of this group.
D2 ag-1: Beta-Arrestin HTS for Positive Allosteric Modulators of the Human D2 Dopamine Receptor: Agonists | hit rate 0.084% among 360,000 | D(2) dopamine receptor (Homo sapiens), P14416 | AID 624465, 2012 | activation, % (no concentration beside the values) | DiscoveRx PathHunter D2 beta-arrestin, luminescence, 90 min; 100% = 57 uM dopamine signal; in the data active = activation above about 40%; inconclusive = between about 15% and that limit
Target sequence (P14416 whole entry, looked up): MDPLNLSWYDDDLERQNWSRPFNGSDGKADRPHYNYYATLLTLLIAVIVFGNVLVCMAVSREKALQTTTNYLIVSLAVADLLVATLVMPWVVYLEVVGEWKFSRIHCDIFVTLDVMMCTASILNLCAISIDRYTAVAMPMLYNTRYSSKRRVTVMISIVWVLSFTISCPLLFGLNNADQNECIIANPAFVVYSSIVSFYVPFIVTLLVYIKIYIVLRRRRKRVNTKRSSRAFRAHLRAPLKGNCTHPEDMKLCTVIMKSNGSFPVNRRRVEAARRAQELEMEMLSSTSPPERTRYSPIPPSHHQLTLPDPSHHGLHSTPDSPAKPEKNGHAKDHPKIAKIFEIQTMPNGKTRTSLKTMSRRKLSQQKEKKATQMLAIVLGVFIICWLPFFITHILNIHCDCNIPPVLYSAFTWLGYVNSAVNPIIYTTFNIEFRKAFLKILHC
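Agonist mode: compounds alone added to overnight-plated D2 PathHunter cells for 90 min at 37 C, with 57 uM final dopamine (EC100) defining full response. Beta-arrestin recruitment detected by chemiluminescent reagent, read after 1 h at ambient temperature.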
D2 antag: HTS Assay for Allosteric Antagonists of the Human D2 Dopamine Receptor: Primary Screen for Antagonists; D(2) dopamine receptor (Homo sapiens), P14416; HEK293 TREx D2 cells, calcium flux, dopamine EC80; inhibition, % at 10 µM; hit rate 2% among 340,000; in the data active = inhibition above about 30%; inactive = below that, where a call was filed; note: 0% is about no effect
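Read-out: kinetic calcium fluorescence (1 cycle/s) in inducible HEK293 T-REx D2 cells after an EC80 dopamine addition that followed 180 s compound preincubation. Loss of the dopamine response indicates antagonism.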
D2 PAM-1: HTS Assay for Positive Allosteric Modulators of the Human D2 Dopamine Receptor: Primary Screen for Potentiators; D(2) dopamine receptor (Homo sapiens), P14416; HEK293 T-REx D2, calcium flux, EC20 dopamine potentiation; potentiation, % at 10 µM; hit rate 0.34% among 340,000;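 active = potentiation over 3 SD above the plate norm, cut at about 30% in these data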; note: 0% is about no effect
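Primary screen. Calcium kinetics in induced HEK293 T-REx D2 cells: compound pre-addition 180 s, EC20 dopamine, 180 s more.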
D2 PAM-2: Beta-Arrestin HTS for Positive Allosteric Modulators of the Human D2 Dopamine Receptor: Potentiators; D(2) dopamine receptor (Homo sapiens), P14416; DiscoveRx D2 beta-arrestin cells, luminescence, 90 min; 100% = 57 uM dopamine signal; potentiation, % (no concentration beside the values); hit rate 0.23% among 360,000; AID 624464, 2012; in the data active = potentiation above about 50%; inconclusive = mostly about 30% to 49%
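PathHunter D2 cells, attached overnight at 37 deg C, received compound in DMSO plus dopamine at EC20 (50 nM final) for 90 min at 37 deg C. Beta-arrestin recruitment was read as luminescence after 1 h with detection reagent at ambient temperature.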
D2 ag-2: HTS Assay for Allosteric Agonists of the Human D2 Dopamine Receptor: Primary Screen for Agonists | D(2) dopamine receptor (Homo sapiens), P14416 | HEK293 T-REx D2 cells, calcium flux agonist mode | activation, % at 2 µM | hit rate 0.53% among 340,000 | AID 485358, 2010;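 active = activation over 3 SD above normal in the single-dose calcium agonist read, cut at about 30% in these data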; note: 0% is about no effect
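Agonism scored from kinetic calcium signal (1 read/sec, 180 s) following compound pin transfer, after a 10 s baseline. Cells: HEK293 Trex line expressing inducible D2 receptor coupled to calcium, dye-loaded after overnight culture at 30 C.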
* hit, by the source's call.

`Cc1ccc(S(=O)(=O)N(Cc2ccccc2)Cc2ccco2)cc1` gave D2 ag-1 -5, D2 antag 33*, D2 PAM-1 -10, D2 PAM-2 -7 and D2 ag-2 0.
Screening Cc1ccc(-c2cc(C(=O)O)c3ccccc3n2)s1 returned D2 ag-1 -3, D2 antag 34*, D2 PAM-1 -8, D2 PAM-2 -13 and D2 ag-2 0.
For Cc1ccc(-n2ncc3c(=O)n(CC(=O)NCc4ccco4)cnc32)cc1 the results were D2 ag-1 -1, D2 antag 10, D2 PAM-1 31*, D2 PAM-2 -9 and D2 ag-2 -1.
For Cc1ccc(S(=O)(=O)N(C)C)cc1NC(=O)CCCNC(=O)c1ccc(Cl)cc1 the results were D2 ag-1 -2, D2 antag 41*, D2 PAM-1 -43, D2 PAM-2 -20 and D2 ag-2 -1.
Screening O=C(Nc1ccc(Cl)cc1C(F)(F)F)c1cc(S(=O)(=O)NCc2ccccc2)ccc1F returned D2 PAM-1 -18 and D2 ag-2 -1.
For O=C(COC(=O)CCNS(=O)(=O)c1ccccc1)NC(=O)Cc1ccccc1 the results were D2 ag-1 5, D2 antag 37*, D2 PAM-1 -10, D2 PAM-2 0 and D2 ag-2 0.
For COc1ccccc1C(=O)NCC(=O)N1CC=C(c2ccccc2)CC1 the results were D2 ag-1 2, D2 antag 30*, D2 PAM-1 -6, D2 PAM-2 -13 and D2 ag-2 -1.
`Cc1ccc(Nc2c([N+](=O)[O-])c(=O)oc3ccccc23)cc1` gave D2 ag-1 -7, D2 antag 31*, D2 PAM-1 -9, D2 PAM-2 -18 and D2 ag-2 1.
COc1ccc(Nc2nc(N)nc(CSc3nnc(N)s3)n2)cc1 was read as D2 ag-1 1, D2 antag 38*, D2 PAM-1 -7, D2 PAM-2 -5 and D2 ag-2 -1.
`N#Cc1ccsc1NC(=O)CN1C(=O)NC2(CCCC2)C1=O` gave D2 antag 40*, D2 PAM-1 -20 and D2 ag-2 0.
CCOc1ccc(NS(=O)(=O)c2ccc(C(=O)N(C)C)s2)cc1 was read as D2 PAM-1 1.
O=C(c1ccc2c(c1)N(Cc1ccccc1)C(=O)c1ccccc1S2(=O)=O)N1CCN(c2ccccc2)CC1 was read as D2 PAM-1 8 and D2 ag-2 -1.
`CC(CNC(=O)[C@@H](Cc1ccccc1)NC(=O)CC[C@H]1O[C@@H](n2ccc(=O)[nH]c2=O)[C@H](O)[C@@H]1O)c1ccccc1` (some centres not stated) gave D2 ag-1 -5 and D2 PAM-2 -10.
For O=C(Nc1sc2c(c1C(=O)O)CCC2)c1ccco1 the results were D2 ag-1 1, D2 antag 4, D2 PAM-1 5, D2 PAM-2 -1 and D2 ag-2 0.
For CCOC(=O)C1CCN(C(=O)Cc2c(F)cccc2Cl)CC1 the results were D2 ag-1 -3, D2 antag 31*, D2 PAM-1 21, D2 PAM-2 -19 and D2 ag-2 0.
`CCSc1nc2c(c(=O)[nH]c(=O)n2C)n1C/C=C(/C)Cl` gave D2 ag-1 -1, D2 antag 3, D2 PAM-1 48*, D2 PAM-2 4 and D2 ag-2 0.
`CCC(=O)Nc1ccccc1-c1nc2ccccc2n(CC(=O)c2ccc(C)c(C)c2)c1=O` gave D2 PAM-1 3 and D2 ag-2 0.
Screening CCC(C)NC(=O)c1cc2c(Cl)nc3ccc(C)cc3c2s1 (configuration not stated) returned D2 PAM-1 6 and D2 ag-2 -1.
CC1CCN(CCCNC(=O)c2cn(C)c3ccc(S(=O)(=O)N(C)C4CCCCC4)cc3c2=O)CC1 was read as D2 PAM-1 11 and D2 ag-2 -1.
COc1ccc(Nc2ncc3c(n2)CCN(Cc2ccc(Br)s2)C3)c(OC)c1 was read as D2 PAM-1 -5.
`CCCC(=O)CN1C(=O)C2(OCCO2)c2ccccc21` gave D2 ag-1 -1, D2 antag -13, D2 PAM-1 36*, D2 PAM-2 -17 and D2 ag-2 0.
`Cc1ccc(S(=O)(=O)c2nnn3c2nc(NC2CCN(Cc4ccccc4)CC2)c2ccccc23)cc1C` gave D2 ag-1 -3, D2 antag 12, D2 PAM-1 37*, D2 PAM-2 -19 and D2 ag-2 0.
For CCN1CCN(c2nc(N(C)c3ccccc3)nc(N)c2[N+](=O)[O-])CC1 the results were D2 ag-1 -2, D2 antag 49*, D2 PAM-1 -19, D2 PAM-2 -14 and D2 ag-2 5.
Screening S=C1SCN(Cc2ccccn2)CN1Cc1ccco1 returned D2 ag-1 2, D2 antag 36*, D2 PAM-1 -4, D2 PAM-2 -4 and D2 ag-2 1.
`CC(NC(=O)c1cc(S(=O)(=O)N(C)C)ccc1Cl)C1CC2CCC1C2` (configuration not stated) gave D2 ag-1 0, D2 antag 35*, D2 PAM-1 -5, D2 PAM-2 -1 and D2 ag-2 0.
For O=C(NCCCN1CCCCCC1)c1ccc2c(c1)sc1nc(-c3ccccc3)cn12 the results were D2 PAM-1 -6 and D2 ag-2 -1.
For Cc1cccc(-c2nc3ccccc3n2Cc2ccccc2)c1 the results were D2 PAM-1 10 and D2 ag-2 -1.
Screening COc1cccc(OC)c1C(=O)NC(=O)Nc1c(C)cccc1C returned D2 ag-1 -3, D2 antag 32*, D2 PAM-1 5, D2 PAM-2 -10 and D2 ag-2 1.
Screening CCOc1ccc(NC(=O)CN(c2ccc(CC)cc2)S(=O)(=O)c2c(C)noc2C)cc1 returned D2 PAM-1 4 and D2 ag-2 1.

Compound activity: PubChem, National Center for Advancing Translational Sciences (NCATS)
